Reference: PubChem BioAssay AID1159580 (chemical genetic matrix, 2015)
The campaign covered roughly 5,500 compounds. About 2,000 (36%) were called active. Not shown: some 18% with an inconclusive outcome. Cut-off read from the data, not from the text of the source: active = normalized growth mostly below about 0.91 (no sharp cut-off); inconclusive = no clear call, values can overlap the other calls; inactive = mostly above about 0.92. Some of the results follow.

Assay: chemical genetic growth profiling, strain panel (AID 1159580);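 note: tested at 20 µM; growth read once vehicle control cultures reached saturation at 30 °C; 1 = growth at the plate median or of vehicle wells; lower values mean less growth of the strain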
Details: S. cerevisiae deletion strains, growth OD

Measured: normalized growth

O=C(/C=C/C(=O)Oc1ccccc1C(=O)O)Oc1ccccc1C(=O)O
inactive: locus YAL021C, strain ccr4, active compounds read low 0.961 | locus YAL026C, strain drs2, active compounds read low 0.988 | locus YAL030W, strain snc1, active compounds read low 0.992 | locus YBL061C, strain skt5, active compounds read low 0.983 | locus YBR009C, strain hhf1, active compounds read low 0.991 | locus YBR023C, strain chs3, active compounds read low 0.994 | locus YBR171W, strain sec66, active compounds read low 0.962 | locus YBR231C, strain swc5, active compounds read low 0.984 | locus YBR279W, strain paf1, active compounds read low 0.978 | locus YCL011C, strain gbp2, active compounds read low 0.989 | locus YCL016C, strain dcc1, active compounds read low 0.971 | locus YCL061C, strain MRC1, active compounds read low 0.995 | locus YCL069W, strain vba3, active compounds read low 0.99 | locus YCR088W, strain abp1, active compounds read low 0.987 | locus YDL005C, strain med2, active compounds read low 0.976 | locus YDL040C, strain nat1, active compounds read low 0.992 | locus YDR001C, strain nth1, active compounds read low 0.972 | locus YDR069C, strain doa4, active compounds read low 0.98 | locus YDR137W, strain rgp1, active compounds read low 0.969 | locus YDR159W, strain sac3, active compounds read low 0.971 | locus YDR195W, strain ref2 0.976 | locus YDR297W, strain sur2, active compounds read low 0.987 | locus YDR334W, strain swr1, active compounds read low 0.99 | locus YDR335W, strain msn5, active compounds read low 0.986 | locus YDR392W, strain spt3, active compounds read low 0.995 | locus YEL003W, strain gim4, active compounds read low 0.995 | locus YEL037C, strain rad23, active compounds read low 0.998 | locus YEL061C, strain CIN8 (second series), active compounds read low 0.981 | locus YER015W, strain faa2, active compounds read low 0.992 | locus YER016W, strain bim1, active compounds read low 0.971 | locus YER111C, strain swi4, active compounds read low 0.975 | locus YER155C, strain BEM2 (second series), active compounds read low 0.998 | locus YFR010W, strain ubp6, active compounds read low 0.991 | locus YGL167C, strain pmr1, active compounds read low 0.976 | locus YGL173C, strain kem1, active compounds read low 1 | locus YGL227W, strain vid30, active compounds read low 0.962 | locus YGL240W, strain doc1, active compounds read low 0.984 | locus YGL253W, strain hxk2, active compounds read low 0.995 | locus YHR013C, strain ard1, active compounds read low 0.984 | locus YHR027C, strain rpn1, active compounds read low 0.979 | locus YHR030C, strain SLT2, active compounds read low 1.01 | locus YHR079C, strain IRE1, active compounds read low 1.02 | locus YHR142W, strain chs7, active compounds read low 0.974 | locus YJL092W, strain hpr5, active compounds read low 0.989 | locus YJL095W, strain BCK1 (second series), active compounds read low 0.992 | locus YJL095W, strain BCK1, active compounds read low 1.02 | locus YJL115W, strain asf1, active compounds read low 0.968 | locus YJL129C, strain trk1, active compounds read low 0.964 | locus YJL154C, strain vps35, active compounds read low 0.996 | locus YJL164C, strain tpk1, active compounds read low 0.99 | locus YJL166W, strain qcr8, active compounds read low 0.997 | locus YJR066W, strain TOR1, active compounds read low 0.975 | locus YKL160W, strain elf1, active compounds read low 0.981 | locus YKR026C, strain gcn3, active compounds read low 0.968 | locus YKR091W, strain srl3, active compounds read low 0.978 | locus YLL001W, strain dnm1, active compounds read low 0.999 | locus YLL026W, active compounds read low 0.961 | locus YLL041C, strain sdh2, active compounds read low 0.987 | locus YLR027C, strain aat2, active compounds read low 0.985 | locus YLR113W, strain HOG1, active compounds read low 0.987 | locus YLR221C, strain rsa3, active compounds read low 1 | locus YLR258W, strain gsy2, active compounds read low 0.988 | locus YLR262C, strain YPT6 (second series), active compounds read low 0.996 | locus YLR320W, strain mms22, active compounds read low 1.01 | locus YLR342W, strain FKS1, active compounds read low 0.983 | locus YLR357W, strain rsc2, active compounds read low 0.987 | locus YLR370C, strain arc18, active compounds read low 0.994 | locus YLR384C, strain iki3, active compounds read low 0.976 | locus YML120C, strain ndi1, active compounds read low 0.974 | locus YMR058W, strain fet3, active compounds read low 0.984 | locus YMR125W, strain sto1, active compounds read low 0.967 | locus YMR129W, active compounds read low 0.973 | locus YMR205C, strain PFK2, active compounds read low 0.964 | locus YMR231W, strain pep5, active compounds read low 0.979 | locus YNL071W, strain lat1, active compounds read low 1 | locus YNL183C, strain NPR1, active compounds read low 0.976 | locus YNL209W, strain ssb2, active compounds read low 0.971 | locus YNL248C, strain rpa49, active compounds read low 0.985 | locus YNL322C, strain KRE1 (second series), active compounds read low 0.93 | locus YNR049C, strain mso1, active compounds read low 0.985 | locus YOR001W, strain rrp6, active compounds read low 1 | locus YOR070C, strain gyp1, active compounds read low 0.978 | locus YOR080W, strain dia2, active compounds read low 0.98 | locus YOR083W, strain WHI5, active compounds read low 0.935 | locus YOR106W, strain vam3, active compounds read low 0.953 | locus YOR231W, strain MKK1, active compounds read low 1.01 | locus YOR265W, strain rbl2, active compounds read low 0.979 | locus YOR270C, strain vph1, active compounds read low 1.02 | locus YOR290C, strain snf2, active compounds read low 0.98 | locus YPL051W, strain arl3, active compounds read low 0.984 | locus YPL078C, strain atp4, active compounds read low 0.984 | locus YPL106C, strain sse1, active compounds read low 0.973 | locus YPL240C, strain hsp82, active compounds read low 0.968 | locus YPL256C, strain CLN2, active compounds read low 1
